# Screens (PubChem BioAssay)
# MCF10A rereplic: DNA re-replication induction in MCF 10a cells | actives 2.9% (n = 350,000) | AID 624296 | Potency, µM (highest dose often 46.1 µM), inactives show at the highest dose activity, positive = re-replication, most hits filed as activators | MCF 10A DNA re-replication, Hoechst nuclear intensity, 48 h; also: % of control where 0% means no effect; nearly all actives have a fitted effect of over 50% in size
# RORgamma inh: inhibitors of mouse ROR gamma transcriptional activity; P51450; Drosophila S2 Gal4-RORgamma UAS-luciferase reporter, 20 h; Potency, µM (doses to about 53.6 µM), inactives show at the highest dose activity change, negative = inhibition, most hits filed as inhibitors; actives 5.4% (n = 310,000); AID 2551; also: % is scaled to controls: 0 for no effect and ±100 for the full control effect; nearly all actives have a fitted effect of over 60% in size
# Target sequence (P51450 whole entry, looked up, the tested form may be a part): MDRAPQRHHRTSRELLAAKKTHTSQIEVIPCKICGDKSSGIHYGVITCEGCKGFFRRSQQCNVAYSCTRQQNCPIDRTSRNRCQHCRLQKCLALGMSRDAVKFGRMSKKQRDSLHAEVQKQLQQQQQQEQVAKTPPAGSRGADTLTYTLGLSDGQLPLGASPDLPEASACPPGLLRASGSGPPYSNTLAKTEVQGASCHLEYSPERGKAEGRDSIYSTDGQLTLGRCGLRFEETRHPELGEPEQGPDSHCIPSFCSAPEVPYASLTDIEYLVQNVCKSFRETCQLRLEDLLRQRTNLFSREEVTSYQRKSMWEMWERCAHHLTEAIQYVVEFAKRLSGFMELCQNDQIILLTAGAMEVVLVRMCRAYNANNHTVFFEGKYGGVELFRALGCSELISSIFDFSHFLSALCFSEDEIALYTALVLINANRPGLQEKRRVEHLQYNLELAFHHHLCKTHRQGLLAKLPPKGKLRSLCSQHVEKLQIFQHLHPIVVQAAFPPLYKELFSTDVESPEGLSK
#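 Luminescence from a UAS-regulated Photinus luciferase reporter in stably transfected Drosophila Schneider cells is measured; decreased signal marks ROR gamma inhibition. Fusion expression is induced by 700 uM copper sulfate for 20 hr.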
# KB-3-1 tox: kills parental KB-3-1 adenocarcinoma cells | AID 1347075 | KB-3-1 viability, CellTiter-Glo ATP luminescence, 72 h | actives 1.4% (n = 400,000) | Potency, µM (titrated, usually from 46.1 µM), usual class: cytotoxic; also: % is scaled to controls: 0 for no effect and ±100 for the full control effect; nearly all actives have a fitted effect of over 60% in size
#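 72 h, 37 °C compound treatment of KB-3-1 parental cells; CellTiter-Glo added, 10 min, luminescence read. Data corrected against DMSO-only plates and normalized before curve fitting.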
# KB-V1 cytotox: KB-V1 MDR subline cytotoxicity. KB-V1 MDR cells viability, CellTiter-Glo, 72 h. Potency, µM (highest dose often 46.1 µM), most hits filed as cytotoxic. actives 3.4% (n = 400,000); also: % is scaled to controls: 0 for no effect and ±100 for the full control effect; nearly all actives have a fitted effect of over 60% in size
#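 Following 72 h at 37 degrees C with compound, KB-V1 cell viability was read by CellTiter-Glo luminescence, medium being phenol-red-free DMEM plus 10% FBS; concentration-response parameters came from normalized, curve-fitted qHTS data.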
# SW480 rerep: inducers of DNA re-replication in SW480 colon cancer cells; SW480 DNA re-replication, Hoechst DNA content imaging, 48 h; Potency, µM (highest dose often 46.1 µM), without a hit: at the top dose re-replication activation, actives largely listed as activators; actives 1.8% (n = 340,000); also: % of control where 0% means no effect; nearly all actives have a fitted effect of over 55% in size
#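 Image-based DNA-content assay: after two days of treatment, nuclei were labelled with the DNA dye Hoechst and imaged, and hits were compounds raising the count of nuclei showing high fluorescence intensity.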
# VP16 counter: counter-screen for ROR gamma inhibitors: Gal4-VP16 reporter; actives 3.5% (n = 310,000); Potency, µM (top dose mostly 53.6 µM), for inactives: at the top dose activity, negative = inhibition, usual class: inhibitors; Drosophila S2 Gal4-VP16 UAS-luciferase, luminescence, 20 h;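 also: Gal4-VP16 expression switched on by copper sulfate through the metallothionein promoter; % is scaled to controls: 0 for no effect and ±100 for the full control effect; nearly all actives have a fitted effect of over 50% in size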
# The depositor's hits bear a star; i = inactive; ? = inconclusive; · = no result shown; [ ] = dose if it differs, or a comment. This is a sample that favours compounds with a hit; in the whole collection about 10% have one here. Calls follow the shape of the dose curve; as a rule, active = well fitted curve in the direction sought with a large enough effect; inconclusive = small, poorly fitted or top-dose-only effect, or another doubt; inactive = no such curve, though single readings can be large; an effect the other way counts as inactive or inconclusive. Potency is read from the fitted curve at half-maximal effect.
SMILES,MCF10A rereplic,RORgamma inh,KB-3-1 tox,KB-V1 cytotox,SW480 rerep,VP16 counter
CCOc1ccc(NC(=S)c2ccncc2)cc1,-73.9%,30.9%,23.1µM*,20.6µM*,-123.7%,?
CCOc1ccccc1NC(=O)CN1C(=O)CC(c2ccco2)Sc2ccccc21 (stereo unspecified),·,·,?,13µM*,·,·
CCC(C)NC(=O)CSc1nnc(-c2ccc(C)cc2)c(-c2ccc(C)cc2)n1 (stereo unspecified),·,·,i,i,·,·
COc1ccc(CCNC(=S)N2CCC(C(=O)c3ccc(F)cc3)CC2)cc1OC,-0.8%,20.7%,?,4.11µM*,-15.0%,-12.6%
CCN(CC)CCNc1nc(-c2ccco2)c2c(c1C#N)CC(C)(C)OC2,16.5%,5.7%,i,?,11.7%,-9.0%
CC1=NN(c2ccccc2)C(=O)C1C(=O)c1ccccc1 (stereo unspecified),?,?,i,i,-11.0%,?
COc1ccc(C(=O)/C=C/c2ccc(N3CCCCC3)c([N+](=O)[O-])c2)c(OC)c1,11.6µM*,?,i,?,?,-5.5%
COc1ccc(-n2c(=S)[nH]c3sc(-c4ccccc4)cc3c2=O)c(OC)c1,7.2%,3.55µM*,?,?,2.5%,7.08µM*
CCOC(=O)N1C(=O)[C@@](c2ccc(Cl)cc2)(C(C)C)N1C(=O)OCC,20.6µM*,?,i,?,?,?
COc1ccc(NC(=O)CC2C(=O)N(C)C(=S)N2Cc2ccc3c(c2)OCO3)cc1 (stereo unspecified),5.1%,?,i,14.6µM*,?,-13.5%
CCOC(=O)C(C(=O)Nc1ccc(C)cc1)C1CCCCC1 (stereo unspecified),28.0%,1.7%,23.1µM*,9.2µM*,?,16.9%
CC(C)OC(=O)/C(=C\c1ccccc1)NC(=O)c1ccccc1,5.7%,-12.6%,i,i,-3.7%,-9.4%
CCOC(=O)c1cn[nH]c1NC(=S)Nc1ccc(Cl)cc1,-0.3%,2.82µM*,i,i,-2.2%,?
CC1=NN(c2ccccc2)C(=O)C1C(=O)c1ccc(Cl)cc1 (stereo unspecified),3.4%,11.2µM*,?,i,23.2%,?
CCN(CC)C(=O)c1cc([N+](=O)[O-])cc2c1-c1ccc([N+](=O)[O-])cc1C2=C(C#N)C#N,5.9%,?,i,i,?,20µM*
O=c1c2ccccc2nc(-c2ccccc2)n1CCCn1ccnc1,1.0%,-7.7%,i,i,0.8%[9.22 µM],-2.2%
COc1cc(C2c3c(oc4ccccc4c3=O)C(=O)N2Cc2ccco2)ccc1O (stereo unspecified),-9.2%,-13.5%,i,i,17.1%,-8.3%
O=C(O)c1cccc(S(=O)(=O)Nc2ccc3c(c2)CCC3)c1,1.2%,?,i,i,-3.4%,10µM*
CSc1ccc(/C=C/C(=O)c2ccc(NC(=O)C(C)C)cc2)cc1,?,?,?,?,?,-9.9%
O=C(c1csnn1)N1CCC[C@@]2(CCN(c3ccccn3)C2)C1,·,-1.4%,·,·,·,-16.3%
c1cc[n+](CCCC[n+]2ccccc2)cc1,?,-27.4%,i,i,3.9%,-20.8%
CC1=C(C(=O)Nc2cccnc2)C(c2ccccc2)n2nc(SCc3ccccc3)nc2N1 (stereo unspecified),·,·,i,i,·,·
CC(C)(C)c1ccc(C(=O)Nc2ccc(NC(=O)c3ccco3)cc2)cc1,13µM*,6.4%,i,i,?,1.3%
C[C@H]1CN([C@@H](C)CO)C(=O)CCCn2nncc2CO[C@@H]1CN(C)C(=O)NC1CCCCC1,·,·,i,i,·,·
CCc1ccc(N/C(SCc2ccccc2C)=C(/C#N)C(=O)NCc2ccco2)cc1,-38.1%[0.0737 µM],?,?,i,3.66µM*,-18.4%
SMILES,MCF10A rereplic,RORgamma inh,KB-3-1 tox,KB-V1 cytotox,SW480 rerep,VP16 counter
COC(=O)N1CCC2(CCCN(C(=O)Nc3ccccc3)C2)CC1,·,16.0%,·,·,·,-1.0%
CCN(CC)CCN(C(=O)CCS(=O)(=O)c1ccccc1)c1nc2cc(C)cc(C)c2s1,20.6%,20µM*,i,i,29.6%,-29.0%
COc1ccc(-c2cc3nc4n(c(=O)c3s2)CCCCC4)cc1,2.8%,-10.7%,?,i,-2.4%,-17.6%
O=C1NC2c3c(Cl)sc(Cl)c3C(=O)C2O1 (stereo unspecified),7.31µM*,·,i,?,?,·
COc1ccc(CNS(=O)(=O)c2ccc3c(c2)CC(C)N3C(=O)C2CC2)cc1 (stereo unspecified),9.9%,?,?,?,-9.1%,17.8µM*
COC(=O)c1sccc1S(=O)(=O)N(CC(=O)NCc1ccc(F)cc1)c1ccc(Cl)cc1,·,·,i,i,·,·
COc1ccc(CN(C)C(=S)Nc2ccc(Cl)cc2)cc1,?,10µM*,i,i,79.9%,?
CCc1ccc(Nc2n[n+](-c3ccccc3)c(-c3cc(OC)c(OC)cc3Br)s2)cc1,-1.6%,10µM*,i,i,-9.6%,-26.2%
COc1ccc(-c2cc(-c3nnc(COC(=O)CC4CC5CCC4C5)o3)c3ccccc3n2)cc1OC (stereo unspecified),?,-4.4%,?,9.2µM*,2.59µM*,6.9%
O=C(CCl)N1CCN2C(=O)c3ccccc3C12c1ccc(Cl)cc1 (stereo unspecified),23.1µM*,?,?,?,?,?
CCOC(=O)c1c(C)c(-c2ccccc2)n(CC(=O)Nc2cc(C)ccc2OC)c1C,·,·,i,i,·,·
CN(C)S(=O)(=O)c1cccc(C(=O)N(Cc2ccc(F)cc2)Cc2ccco2)c1,3.3%,42.5%,i,i,2.4%,5.4%
CN(C)c1ccc(NC(=O)c2ccc(Cn3cc([N+](=O)[O-])cn3)cc2)cc1,?,?,18.4µM*,i,?,-4.8%
C=C1C(=O)OC2CC1C(O)CC(C)=CCCC(C)=CC(O)CC2C (stereo unspecified),1.3µM*,·,?,?,?,·
CSC1=NC(C)(C)C=C(/C=C/c2ccc(Cl)cc2)N1,16.4µM*,?,i,?,0.651µM*,?
O=C(O)c1cc2c([nH]c1=O)CCCC2,1.4%,-9.1%,i,i,-8.7%,2.1%
O=C(c1cccc(-c2ccccc2)c1)N1CC[C@@H](N2CCC(O)CC2)[C@H](O)C1,-7.5%,10.6%,i,i,-10.4%,-9.7%
CCOC(=O)/C(C)=N/NC(C)=O,·,-11.0%,·,·,·,9.5%
COc1ccccc1/C=C/c1nc(S(=O)(=O)c2ccccc2)c(N(C)C)o1,20.6µM*,11.4%,i,i,?,?
O=C(NNC(=S)NC(=O)c1ccccc1[N+](=O)[O-])c1ccccc1Cl,19.8%,-38.1%,i,i,0.8%,22.9%
